# TAR Tat displ: TAR RNA-Tat peptide displacers, HIV-1, primary screen, biochemical, FRET, FAM/TAMRA-labeled Tat. 0.6% of 100,000 active. HIV-1 TAR RNA, Tat peptide displacement FRET; stronger effect = higher value. z-score (no concentration beside the values); active means z-score of 3 or more in at least 2 runs
# CDC25B-CDK2 inh: primary biochemical HTRF screen for blockers of M-phase inducer phosphatase 2 binding to CDK2/cyclin A | P30305+P24941 | HTRF CDC25B-CDK2/CyclinA binding, anti-His/anti-Flag; stronger effect = higher value | z-score (test concentration not listed) | 0.72% of 94,000 active | AID 1259370, 2018; in the data active means z-score above about 3.2
# Hits are given with their value; i = inactive; nt = no result given. Rows were chosen to be rich in hits. Some 0.9% of all compounds tested hit in one or more screens of this group.
SMILES,TAR Tat displ,CDC25B-CDK2 inh
COC(=O)[C@@]1(C)CC[C@]2(C)CC[C@]3(C)C(=CCC4[C@@]5(C)CCC(O)C(C)(C)C5CC[C@]43C)C2C1 (some centres undefined),nt,5.2
CN(C)C(=O)c1ccc2c(c1)N(CC(=O)N1CCCCC1)C(=O)C1CCCCN21 (centres undefined),i,nt
C[C@@H]1C[C@H]2O[C@@H]2/C=C\C=C\C(=O)Cc2c(Cl)c(O)cc(O)c2C(=O)O1,4.98,nt
CCOC(=O)C1CCCN(C(=O)c2sc3nc(C)nc(N4CCC(C)CC4)c3c2C)C1 (centres undefined),nt,i
Cc1c(NC(=O)NCCCN2CCOCC2)sc2nc3n(c(=O)c12)CCC(C)CC3 (centres undefined),i,10
CCOC(=O)CSc1ccc([N+](=O)[O-])cc1Cl,nt,i
CCOC(=O)c1cc(C)nc2c1c(=O)n(Cc1nc(-c3cccs3)oc1C)c(=O)n2C,i,nt
O=c1cc(-c2ccc(O)c(O)c2)oc2cc(O)cc(O)c12,33.1,nt
O=C(CCC(=O)N1c2ccccc2NC2=C(C(=O)CCC2)C1c1ccco1)NC1CCCCC1 (centres undefined),3.6,nt
CCOc1cc(C2OCCn3c(-c4ccc(OC)cc4)c4c(=O)n(C)c(=O)n(C)c4c32)ccc1O (centres undefined),i,i
Cc1cccc(C2Nc3cccc4cccc(c34)N2)c1,i,i
CC(C)CN(CC(C)C)c1nnc(NC(=O)Nc2ccc3c(c2)OCCO3)s1,i,i
CCn1c(SCC(=O)Nc2nc(C)cs2)nnc1-c1cc2ccccc2o1,5.3,nt
Cc1ccc(C2CC(=O)N3CN(C4CCCC4)CSC3=C2C#N)cc1 (centres undefined),i,i
CN(C)c1cc(-c2cccc([N+](=O)[O-])c2)oc(=O)c1Cl,nt,i
CC(C)CCNC(=O)C1CCN(C(=O)c2cc3sccc3n2C)CC1,i,i
CCSc1ncc(Cl)c(C(=O)Nc2nc3ccc(F)cc3s2)n1,i,i
O=C(NC1CCCC1)c1ccc(CN2CC(=O)N3CCCC3C2=O)cc1 (centres undefined),i,nt
Cc1cc2nc(NC3=NCN(Cc4ccco4)CN3)nc(C)c2cc1C,i,14.3
O=C(CN1c2ccc(Br)cc2-c2ccccc2S1(=O)=O)Nc1ccccc1,i,i
CCc1ccccc1N1CSC2=C(C#N)C(c3cccs3)CC(=O)N2C1 (centres undefined),i,6.73
CCOC(=O)N1CCc2c(sc(N)c2C#N)C1,nt,5.7
Cc1ccc(C(=O)CSc2n[nH]c(-c3ccco3)n2)cc1C,15,i
Clc1cccc(-c2nnc3sc(-c4ccco4)nn23)c1,i,i
O=C(CN1c2ccccc2NC2=C(C(=O)CCC2)C1c1ccco1)NC1CCCC1 (centres undefined),i,nt
SMILES,TAR Tat displ,CDC25B-CDK2 inh
O=C(c1cnn2cc(Br)cnc12)N1CCCC1c1cccc(F)c1 (centres undefined),30,i
Cc1ccc(/C(O)=C2\C(=O)C(=O)N(CCC(=O)O)C2c2cccc(F)c2)cc1 (centres undefined),nt,i
Cc1cc2c3c([nH]c2cc1S(=O)(=O)N1CCN(c2ccccn2)CC1)CC(C)(C)CC3=O,i,nt
Cc1ccc(C(=O)c2cnc3cc4c(cc3c2N2CCC(C(N)=O)CC2)OCO4)cc1C,17.4,i
Cc1cc2c(cc1S(=O)(=O)Nc1ccccc1Br)OCC(=O)N2,i,nt
COc1nc2ccc(C)cc2cc1-c1noc(-c2cccnc2)n1,3.6,i
CC(C)OCCCNC(=O)c1ccc2c(=O)[nH]c3c(C(=O)NC4CCCC4)sc(=S)n3c2c1,i,nt
Brc1ccc(C2Nc3cccc4cccc(c34)N2)cc1,i,i
COc1cccc(C2=NN(C(C)=O)C(c3cncc(Br)c3)O2)c1OC(C)=O (centres undefined),i,nt
CC(C)(C)C(=O)c1snc(Nc2ccc(Cl)cc2F)c1N,i,i
Cc1nnc(NC(=O)c2cc(-c3ccc(Cl)cc3)nc3ccccc23)s1,nt,i
Cn1c(/C=C/c2ccc3c(c2)OCO3)nc2ccccc2c1=O,i,i
O=C1Nc2c(C(=O)O)cccc2C1=O,21.4,i
O=C(CSc1ccsc1[N+](=O)[O-])Nc1c(F)cc(F)cc1Br,i,i
COC(=O)C1=C(C)NC2=C(C(=O)CC(C)(C)C2)C1c1ccc(F)c(F)c1 (centres undefined),i,i
CCOC(=O)c1c(C)[nH]c(NC(=O)NC2CCCCC2)c1C,i,i
COc1cc(C2Nc3cccc4cccc(c34)N2)cc(OC)c1OC,nt,i
CC(=O)Oc1ccc(-c2nc3ccc(OC(C)=O)cc3c(=O)o2)cc1,i,i
O=C1c2cccc(O)c2C(=O)c2c(O)cc(CO)cc21,6.2,nt
Clc1ccccc1/C=C/c1nn2c(-c3ccco3)nnc2s1,19,i
O=C(N1CCc2ccccc21)C1(c2cccs2)CCOCC1,i,nt
O=C(N=Nc1c(O)n(CN2CCOCC2)c2ccc(Br)cc12)c1ccncc1,nt,i
CN(C(=O)CSc1nc(-c2ccc3c(c2)OCO3)nc2cc(=O)[nH]n12)c1ccccc1,i,nt
CCC(C)Nc1ncnc2sc(C(=O)O)c(C)c12 (centres undefined),i,nt
COc1ccccc1C1NC(=O)c2c(sc3c2CCN(C)C3)N1 (centres undefined),i,4.5
SMILES,TAR Tat displ,CDC25B-CDK2 inh
CC1CCCN(c2cc(NCCCC(=O)O)c3c4c(onc24)-c2ccccc2C3=O)C1 (centres undefined),i,i
Cc1cc(-c2ccc(=O)[nH]n2)cc(S(=O)(=O)N2CCC(Cc3ccccc3)CC2)c1C,8.8,nt
COCCNC(=O)Cc1sc(C)nc1-c1cccs1,i,i
C=CCOc1ccc(C2CC(=O)Nc3c2c(C)nn3-c2nncc(-c3ccc(F)cc3)n2)cc1 (centres undefined),15.8,i
O=C(COC(=O)c1cccs1)c1ccc(Cl)cc1,nt,16.9
CC(=O)N1N=C(CSc2nc(C)cc(C)n2)OC1/C(C)=C/c1ccccc1 (centres undefined),4.2,nt
COc1ccc(C2Nc3cccc4cccc(c34)N2)cc1Br,26.3,i
Clc1ccccc1-c1ccc(-c2nn3c(-c4ccco4)nnc3s2)o1,i,15
Cc1ccc(-c2noc(-c3nnn(-c4ccc(Br)cc4)c3C)n2)cc1,i,nt
CCC(=O)OCc1cc(=O)n2nc(-c3cccs3)sc2n1,19,nt
CCOC(=O)c1cc(C#N)c(Sc2ccccn2)nc1C(F)(F)F,nt,i
CN(Cc1ccccc1)C(=O)c1ccc2c(=O)[nH]c3c(C(=O)NC4CCCC4)sc(=S)n3c2c1,i,nt
Cc1ccc(/C=C/c2nn3c(-c4ccco4)nnc3s2)cc1C,17,i
O=C(c1cnn2cc(Br)cnc12)N1CCCC1c1ccccc1F (centres undefined),i,i
CC1CCCN(c2cc(NCCO)c3c4c(onc24)-c2ccccc2C3=O)C1 (centres undefined),i,i
CCOC(=O)c1noc2nc(C)nc(Nc3cccc(F)c3)c12,i,nt
Cc1ccnc(Nc2nc(-c3ccc(O)c(O)c3)cs2)c1,10.3,i
CC1=C(c2ccc(C)c(C)c2)S(=O)(=O)N=C1Nc1ccc(Br)cn1,i,i
CCn1nc(-c2ccccc2Br)nc2c(=O)n(C)c(=O)nc1-2,i,11.5
CN(CCN1CCOCC1)C1CCN(S(=O)(=O)c2ccc3c(c2)CCCC(=O)N3)CC1,i,nt
Cc1ccc(NC(=O)Nc2nnc(CC(=O)Nc3ccccc3)s2)cc1,nt,i
COc1cccc(NC(=O)Nc2nc3ccc(S(C)(=O)=O)cc3s2)c1,i,i
O=C1CC(c2ccccc2)=Nc2cccnc2N1,i,i
CC(C)c1nc2sc3c(N4CCCC4)ncnc3c2c2c1COC(C)(C)C2,i,i

# Source: PubChem BioAssay (Center for Chemical Genomics, University of Michigan)
